Experimental data as given in PubChem BioAssay (NCATS).
Several values for one entry are separate records, joined by “and”; a condition that tells them apart may be missing. Equal entries are not always repeated. Values without a mark were called inactive. Results filed as inconclusive are left out. Activity calls are given as the source filed them. The call rests on the fitted dose curve; in most records, active means well fitted curve in the direction sought with a large enough effect; inconclusive means small, poorly fitted or top-dose-only effect, or another doubt; inactive means no such curve, though single readings can be large; an effect the other way counts as inactive or inconclusive.

How the values were obtained:
[1] = target: Cytochrome P450 3A4 (Homo sapiens) (UniProt P08684); assay: qHTS Assay for Inhibitors and Substrates of Cytochrome P450 3A4 (AID 884); further: potency means the concentration at half of the fitted maximal effect; nearly all actives have a fitted effect of over 50% in size
Chain of Cytochrome P450 3A4 (Homo sapiens) (P08684 whole entry, looked up): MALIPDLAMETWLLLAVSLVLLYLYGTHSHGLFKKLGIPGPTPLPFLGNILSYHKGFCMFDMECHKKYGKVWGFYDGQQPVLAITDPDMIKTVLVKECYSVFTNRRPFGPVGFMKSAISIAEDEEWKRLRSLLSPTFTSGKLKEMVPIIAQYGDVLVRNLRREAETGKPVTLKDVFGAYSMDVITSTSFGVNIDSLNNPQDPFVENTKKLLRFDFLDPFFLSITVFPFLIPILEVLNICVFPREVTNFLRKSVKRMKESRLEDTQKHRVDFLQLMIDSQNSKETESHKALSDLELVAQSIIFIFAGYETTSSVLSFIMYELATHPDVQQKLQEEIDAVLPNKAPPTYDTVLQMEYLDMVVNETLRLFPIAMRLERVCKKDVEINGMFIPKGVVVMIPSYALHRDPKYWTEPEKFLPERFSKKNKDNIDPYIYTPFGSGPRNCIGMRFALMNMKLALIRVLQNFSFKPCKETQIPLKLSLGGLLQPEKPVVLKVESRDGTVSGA
Summary of the method: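 Luminescent readout of luciferin produced by CYP3A4 (20 nM) dealkylation of Luciferin-PPXE, 25 uM (its KM). NADPH-driven reaction ran 60 min at RT after 10 min compound preincubation; data scaled to 57 uM ketoconazole as 100% inhibition.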

[2] = target: Cytochrome P450 3A4 (Homo sapiens) (UniProt P08684); assay: qHTS Assay for Activators of Cytochrome P450 3A4 (AID 885); further: nearly all actives have a fitted effect of over 65% in size
Summary of the method: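 Luminescent readout of luciferin formed from 25 uM Luciferin-PPXE (KM level) by 20 nM CYP3A4 in 200 mM KPO4, with 60 min NADPH-driven reaction at room temperature after 10 min compound exposure. Ketoconazole (57 uM) defined 100% inhibition.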

| SMILES | Potency [1] | activity change, positive = activation [2] | Potency [2] |
| --- | --- | --- | --- |
| O=C(N/N=C1/C[C@@H](O)[C@@H](O)[C@@H]2[C@@H]3C(=O)N(Cc4ccc5c(c4)OCO5)C(=O)[C@H]3CC[C@H]12)OCc1ccccc1 | 3.98 µM (active) | -89.7% [at 11.4 µM] |  |
| CO[C@@H]1COC(=O)CCC[C@@H](C)[C@H](OC)COC(=O)[C@H](Cc2ccccc2)NC(=O)C/C=C\[C@H]1C | 3.98 µM (active) | -87.8% [at 11.4 µM] |  |
| CN1C[C@@H]2C(c3ccc(C(F)(F)F)cc3)C3(c4ccc(C#N)cc4)CC2(C3)[C@H]1c1ccccc1 (stereo partly specified) | 20 µM (active) |  | inactive |
| O=C1C[C@@H](O)[C@@H](O)[C@H]2[C@@H]3C(=O)N(Cc4ccc5c(c4)OCO5)C(=O)[C@@H]3CC[C@H]12 | 3.98 µM (active) | -78.5% [at 11.4 µM] and -81.2% [at 11.4 µM] |  |
| CCC1=C(OC(=O)N(CC)CC)N2C(=O)OC(=NCCc3c[nH]c4ccccc34)[C@]2(C)[C@H]2C1=CC[C@H]1C(=O)N(CC)C(=O)[C@H]12 | 1.26 µM (active) |  | inactive |
| CCC1=C2CC[C@H]3C(=O)NC(=O)[C@H]3[C@H]2[C@@]2(Cc3ccccc3)C(=NCC3CC3)OC(=O)N2C1=O | 15.8 µM (active) |  | inactive |
| COC(=O)NC(c1ccco1)C(C(C)=O)C(=O)OC (stereo unspecified) | 3.16 µM (active) | -66.9% [at 11.4 µM] |  |
| Cc1ccc(S(=O)(=O)N[C@@H]2COC(=O)C/C=C\[C@H](C)COC(=O)N[C@@H](C)C(=O)C/C=C\[C@H]2C)cc1 | 3.16 µM (active) | -86.3% [at 11.4 µM] |  |
